Assay results taken from PubChem BioAssay (NCATS).
Records with an inconclusive call do not appear. Calls of active or inactive are those of the source. Calls follow the shape of the dose curve; as a rule, active = well fitted curve in the direction sought with a large enough effect; inconclusive = small, poorly fitted or top-dose-only effect, or another doubt; inactive = no such curve, though single readings can be large; an effect the other way counts as inactive or inconclusive.

Tests used:
[1] = qHTS of pediatric cancer cell lines to identify multiple opportunities for drug repurposing: Primary screen for TC32 cells (AID 1347089); also: nearly all actives have a fitted effect of over 60% in size
How it was run: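 Measured quantity: luminescence from CellTiter-Glo, reflecting metabolically active TC32 cells following 48 h of compound. Curves came straight from multi-point titrations, with 8 or 11 points in primary and 11 in confirmatory screening.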

[2] = qHTS of pediatric cancer cell lines to identify multiple opportunities for drug repurposing: Primary screen for SK-N-MC cells (AID 1347093)
How it was run: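 Metabolically active cells were quantified by ATP-dependent luminescence (CellTiter-Glo, 15 min at room temperature) following 48 h treatment. Cells had been plated at 500-1,000 per well and settled for 5 h beforehand.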

[3] = qHTS of pediatric cancer cell lines to identify multiple opportunities for drug repurposing: Primary screen for BT-37 cells (AID 1347094)
How it was run: (§1)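 ATP-based luminescence (CellTiter-Glo) quantifies viability after a 48-hour exposure. Compounds are dosed across 8 or 11 final concentrations; DMSO and 2.3 µM bortezomib serve as controls.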

[4] = qHTS of pediatric cancer cell lines to identify multiple opportunities for drug repurposing: Primary screen for NB-EBc1 cells (AID 1347095)
How it was run: as §1

[5] = qHTS of pediatric cancer cell lines to identify multiple opportunities for drug repurposing: Primary screen for U-2 OS cells (AID 1347096); also: nearly all actives have a fitted effect of over 50% in size
How it was run: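 Viability after 48 h compound treatment at 37C, 500-1,000 cells/well, read as ATP luminescence with CellTiter-Glo. Primary screens used 11-point (MIPE, 0.78 nM-46 µM) or 8-point (NPC, 0.59 nM-46 µM) final concentrations; follow-up screens used 11-point dilutions.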

[6] = qHTS of pediatric cancer cell lines to identify multiple opportunities for drug repurposing: Primary screen for Saos-2 cells (AID 1347097); also: nearly all actives have a fitted effect of over 40% in size
How it was run: as §1

[7] = qHTS of pediatric cancer cell lines to identify multiple opportunities for drug repurposing: Primary screen for SJ-GBM2 cells (AID 1347091)
How it was run: (§2)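 Viability measured as metabolically active cells via CellTiter-Glo luminescence following 48 hours of compound exposure, 11-point dilutions in confirmatory testing. 500-1,000 cells/well plated 5 hours before dosing; controls were DMSO and 2.3 µM bortezomib.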

[8] = qHTS of pediatric cancer cell lines to identify multiple opportunities for drug repurposing: Primary screen for A673 cells (AID 1347092); also: nearly all actives have a fitted effect of over 45% in size
How it was run: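 Cells are plated, rested 5 h, dosed by pintool, incubated 48 h, then lysed with CellTiter-Glo and read by luminescence. DMSO is the neutral control; bortezomib at 2.3 uM final is the positive control.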

[9] = qHTS of pediatric cancer cell lines to identify multiple opportunities for drug repurposing: Primary screen for DAOY cells (AID 1347090); also: nearly all actives have a fitted effect of over 55% in size
How it was run: as §2

Measured: Potency
Potency is read from the fitted curve at half-maximal effect.

Cc1coc2c1C(=O)C(=O)c1c-2ccc2c1CCCC2(C)C
active: [2] 8330 nM | [3] 21.7 µM | [4] 8.33 µM | [6] 1.66 µM
inactive: [1] | [5]

CCOC(=O)C1=C(C)NC2=C(C(=O)CC(C)(C)C2)C1c1ccc(-c2ccccc2)cc1 (stereo unspecified)
active: [7] 4690 nM | [8] 3.72 µM | [3] 3.85 µM | [4] 5.9 µM | [6] 3.32 µM
inactive: [1]

O=C(Nc1cn[nH]c1-c1nc2ccc(CN3CCOCC3)cc2[nH]1)NC1CC1
active: [9] 3.72 µM | [7] 590 nM | [8] 1.48 µM | [2] 59 nM | [3] 12.2 µM | [4] 1.48 µM | [5] 4.69 µM | [6] 0.935 µM

CNC(=O)c1ccc(-c2cnc3ncc(Cc4ccc5ncccc5c4)n3n2)cc1F
inactive: [1] | [3] | [5] | [6]

O=C(O)c1ccc2cc(-c3ccc(O)c(C45CC6CC(CC(C6)C4)C5)c3)ccc2c1
active: [9] 0.469 µM | [7] 148 nM | [8] 2.35 µM | [2] 372 nM | [3] 0.863 µM | [4] 0.209 µM | [6] 0.296 µM
inactive: [5]

CCn1nnc2c(N3CCOCC3)nc(-c3ccc(NC(=O)Nc4ccc(C(=O)N5CCN(C)CC5)cc4)cc3)nc21
active: [9] 0.235 µM | [7] 46.9 nM | [8] 0.0935 µM | [2] 5.9 nM | [3] 0.0172 µM | [4] 0.743 µM

CC(=O)Nc1sc2c(c1-c1nc3ccccc3s1)CNC2
inactive: [1] | [5]
active: [8] 18.7 µM | [3] 15.3 µM | [4] 2.35 µM

COc1cc(C(C)C)c2c(c1)S(=O)(=O)N(COc1cc(=O)n3cccc(OCCN4CCCCC4)c3n1)C2=O
active: [7] 26400 nM | [8] 7.43 µM | [2] 3720 nM | [6] 26.4 µM
inactive: [1] | [5]

CC(=O)OCC(=O)[C@@]1(O)[C@H](C)C[C@H]2[C@@H]3C=C(C)C4=Cc5c(cnn5-c5ccccc5)C[C@]4(C)[C@@H]3[C@@H](O)C[C@@]21C
active: [9] 11.8 µM | [7] 5260 nM | [8] 2.96 µM | [2] 1180 nM | [3] 19.3 µM | [4] 3.72 µM | [5] 18.7 µM | [6] 18.7 µM

COc1cc2c(Oc3ccc(-c4cnc(Nc5ccc(F)cc5)n(C)c4=O)cc3F)ccnc2cc1OCCCN1CCOCC1
active: [9] 18.7 µM | [7] 526 nM | [8] 5.9 µM | [2] 833 nM | [3] 24.3 µM | [4] 3.32 µM | [5] 14.8 µM | [6] 2.09 µM

Cc1nc2ccc(CN(C)c3ccc(C(=O)N[C@@H](CCC(=O)O)C(=O)O)s3)cc2c(=O)[nH]1
active: [1] 131 nM | [8] 0.059 µM | [2] 10.5 nM | [4] 0.0422 µM
inactive: [5]

COc1cc2c(Nc3ccc(NC(=O)c4ccccc4)cc3)ncnc2cc1OCCCN1CCOCC1
active: [1] 3700 nM | [7] 5260 nM | [8] 14.8 µM | [3] 30.6 µM | [4] 18.7 µM

C[C@@H](Oc1cc(-c2cnn(C3CCNCC3)c2)cnc1N)c1c(Cl)ccc(F)c1Cl
active: [1] 20800 nM | [7] 74.3 nM | [8] 14.8 µM | [2] 2350 nM | [4] 9.35 µM | [6] 9.35 µM

CC1(C)O[C@@H]2C[C@@H]3[C@H]4C[C@@H](F)C5=CC(=O)C=C[C@]5(C)[C@@]4(F)[C@@H](O)C[C@]3(C)[C@]2(C(=O)CO)O1
active: [2] 9350 nM
inactive: [1] | [3] | [4] | [5] | [6]

CC[C@@]1(O)C(=O)OCc2c1cc1n(c2=O)Cc2cc3cc(O)ccc3nc2-1
inactive: [5]
active: [9] 0.118 µM | [7] 23.5 nM | [8] 0.0296 µM | [2] 13.2 nM | [3] 0.0217 µM | [4] 0.0118 µM | [6] 0.0662 µM

O=C(O)CO.[NH2-].[NH2-].[Pt+2]
not listed: [1] | [6]
inactive: all other assays above

CNC(=O)c1ccc(N2C(=S)N(c3cnc(C#N)c(C(F)(F)F)c3)C(=O)C23CCC3)cc1F
inactive: [6]
active: [9] 0.935 µM | [7] 7430 nM | [8] 1.48 µM | [2] 1050 nM | [3] 19.3 µM | [4] 7.43 µM | [5] 14.8 µM

COC(=O)C[C@](O)(CCCC(C)(C)O)C(=O)O[C@@H]1C(OC)=C[C@]23CCCN2CCc2cc4c(cc2[C@H]13)OCO4
inactive: [1] | [7] | [8] | [3] | [5]
active: [6] 18.7 µM

CC(C)(C)NC(=O)[C@H]1CN(Cc2cccnc2)CCN1C[C@@H](O)C[C@@H](Cc1ccccc1)C(=O)N[C@H]1c2ccccc2C[C@H]1O
active: [8] 0.743 µM | [2] 118 nM | [6] 18.7 µM
inactive: [1] | [5]

Cc1cc(Nc2cc(N3CCN(C)CC3)nc(Sc3ccc(NC(=O)C4CC4)cc3)n2)n[nH]1
inactive: [3] | [5] | [6]
active: [1] 930 nM | [8] 11.8 µM | [2] 418 nM | [4] 0.935 µM

COc1cc(C(=O)N2CCC(N3CCN(C)CC3)CC2)ccc1Nc1ncc2c(n1)N(C)c1ccccc1C(=O)N2C
active: [7] 18700 nM | [8] 11.8 µM | [2] 10500 nM | [3] 15.3 µM | [4] 16.6 µM
inactive: [5]

COC(=O)C1=C(C)NC(C)=C(C(=O)OCCN2CCN(C(c3ccccc3)c3ccccc3)CC2)C1c1cccc([N+](=O)[O-])c1 (stereo unspecified)
active: [2] 6680 nM | [6] 13.3 µM
inactive: [5]

COCCOc1ccc2c(c1)ncn2-c1ccc2cccc(N3CCC(N)CC3)c2n1
active: [9] 23.5 µM | [8] 4.69 µM | [3] 24.3 µM | [4] 23.5 µM | [5] 18.7 µM | [6] 18.7 µM

Cn1c2ccccc2c2c3c(c4c5ccccc5n(CCC#N)c4c21)CNC3=O
active: [9] 5.9 µM | [8] 0.935 µM | [2] 148 nM | [3] 7.69 µM | [4] 0.418 µM | [6] 0.935 µM

NCC(=O)Nc1ccc(-n2nc(C(F)(F)F)cc2-c2ccc3c(ccc4ccccc43)c2)cc1
active: [9] 23.5 µM | [8] 23.5 µM | [2] 37.2 nM | [3] 24.3 µM | [4] 0.833 µM | [6] 26.4 µM

CC(C)=CCCC(C)=CCCC(C)=CCSc1ccccc1C(=O)O
active: [7] 833 nM | [8] 5.9 µM | [2] 743 nM | [3] 7.69 µM | [4] 5.9 µM | [6] 3.72 µM
